Source: PubChem BioAssay (NCATS)
Several values for one entry are separate records, joined by “and”; a condition that tells them apart may be missing. Equal values may be shown once. Inconclusive results are not listed. A number with no mark means an inactive call. Activity calls are given as the source filed them. Calls follow the shape of the dose curve; as a rule, active = well fitted inhibition curve with a large enough effect; inconclusive = small, poorly fitted or top-dose-only effect; inactive = flat fitted curve, though single readings scatter. *1 amine or outer side, *2 acyl side, *3 side chain or, on linkers, in order; H or OH if unused. Where a SMILES comes first, the peptide text is derived from it. [ ]: non-standard residue; d: D form. X4 = CC(C)=CCc1cc(C(O)C(N[*:1])C(=O)[*:2])ccc1O

test: Primary qHTS for inhibitors of nuclear receptor binding SET domain protein 2 (NSD2) in an isogenic RCH-ACV NSD2 p.E1099K mutant (9B) (AID 1645876); settings: RCH-ACV (leukaemia line) NSD2 E1099K (9B) viability, CellTiter-Glo, 72 h; series mostly up to 44.9 µM; activity change, negative = viability loss: at the top concentration; also: nearly all actives have a fitted effect of over 70% in size
% is scaled to controls: 0 for no effect and ±100 for the full control effect; potency is read from the fitted curve at half-maximal effect.

Compound	activity change, negative = viability loss	Potency	outcome
CC1CCC2C(C)(C)[C@@H](O)CC[C@]2(C)C12Cc1c(O)cc3c(c1O2)CN(C(CCC(=O)O)C(=O)O)C3=O (stereo partly specified)	-4.94% [at 17.3 µM]	–	–
COc1ccc(/C=C/C(=O)O[C@@H]2[C@@H](O)[C@@H](O)[C@H](O[C@@H]3C=C(CO)[C@H]4[C@H](O[C@@H]5O[C@H](CO)[C@@H](O)[C@H](O)[C@H]5O)OC=C[C@H]43)O[C@H]2C)cc1O	4.79% [at 17.3 µM]	–	–
CC(CO)C1CCC2(C)CC3C(CO)CC(O)C3C(C)(O)C/C=C/12 (stereo unspecified)	-11%	–	–
CC1(C)CC[C@]2(C(=O)O[C@@H]3O[C@H](CO[C@@H]4O[C@H](CO)[C@@H](O)[C@H](O)[C@H]4O[C@@H]4O[C@H](CO)[C@H](O)[C@H](O)[C@H]4O)[C@@H](O)[C@H](O[C@@H]4O[C@H](CO)[C@@H](O)[C@H](O)[C@H]4O)[C@H]3O)CC[C@]3(C)C(=CCC4[C@@]5(C)CC[C@H](O[C@@H]6OC[C@@H](O)[C@H](O)[C@H]6O)[C@@](C)(C(=O)O)C5CC[C@]43C)[C@@H]2C1 (stereo partly specified)	-8.77% [at 9.23 µM]	–	–
Nc1ncnc2c([C@@H]3N[C@H](CO)[C@@H](O)[C@H]3O)c[nH]c12	-27.2%	–	–
CC(=O)NC1C(OC(C)(C)C2CCC3(C)C=C(C4CCC5C4(C)CC(O)C4OC(C(C)(C)O)CCC45C)CCC3O2)OC(CO)C(O)C1O (stereo unspecified)	-23.6% [at 17.3 µM]	–	–
CC(=O)OC1C[C@]2(C)C(O)CC(C)=C[C@H](OC(=O)c3ccc(O)cc3)C2[C@]1(O)C(C)C (stereo partly specified)	-1.49% [at 17.3 µM]	–	–
OC[C@H]1O[C@@H](O[C@H]2[C@H](OCCc3ccccc3)O[C@H](CO)[C@@H](O)[C@@H]2O)[C@H](O)[C@@H](O)[C@@H]1O	1.2% [at 17.3 µM]	–	–
O=C(O)c1ccc(CN2CCC(CN[C@@H]3C[C@H]3c3ccccc3)CC2)cc1	–	inactive	–
C[C@]12C=C[C@@]3(CCC4[C@](C)(CO)CCC[C@@]4(C)C3CC1)C2 (stereo partly specified)	-7.31%	–	–
C=C1[C@H](OC(C)=O)[C@H]2[C@@H](OC(C)=O)[C@](C)(OC(C)=O)C[C@]2(OC(C)=O)C(=O)[C@H](C)/C=C/C(C)(C)C(=O)[C@H](OC(=O)C(C)CC)[C@H]1OC(C)=O (stereo partly specified)	–	–	inactive [at 17.3 µM]
CC(C)=CCc1cc(C(O)C2NC(=O)CNC(=O)C(Cc3c[nH]c4ccccc34)NC(=O)C3CCCN3C(=O)CNC(=O)C(C(C)C)NC(=O)CNC2=O)ccc1O (stereo unspecified) (cyclo(G[X4]GVGPW); configuration not given here)	-11.5% [at 9.23 µM]	–	–
COC(=O)CCC(=O)OC[C@]1(C)CCC[C@@]2(C)C3CC[C@]4(C)C=CC3(CCC12)C4 (stereo partly specified)	-0.303% [at 17.3 µM]	–	–
C=C1[C@@H]2CC[C@@H]3[C@@](CCC4C(C(=O)O)(C(=O)O)C[C@@H](O[C@@H]5O[C@H](CO)[C@@H](O)[C@H](O)[C@H]5OC(=O)CC(C)C)C[C@]43C)(C2)[C@H]1O (stereo partly specified)	1.44% [at 17.3 µM]	–	–
FC(F)(F)c1cc(-c2ncn(/C=C\c3nnco3)n2)cc(C(F)(F)F)c1	–	2300 nM (active)	–
CC(C)=CCC[C@](C)(O)[C@H]1CC[C@]2(C)[C@@H]1[C@H](O)CC1[C@@]3(C)CC[C@H](O)C(C)(C)[C@@H]3[C@@H](O[C@@H]3O[C@H](CO)[C@@H](O)[C@H](O)[C@H]3O[C@@H]3O[C@H](CO)[C@@H](O)[C@H](O)[C@H]3O)C[C@]12C (stereo partly specified)	4.79% [at 17.3 µM]	–	–
C[C@@H]1C[C@H]2O[C@@H]2/C=C\C=C\C(=O)Cc2c(Cl)c(O)cc(O)c2C(=O)O1	–	488 nM (active) and 640 nM (active)	–
COC(=O)C[C@H]1C(C)(C)[C@H](OC(=O)C(C)C)[C@@]2(O)C(=O)[C@]1(C)C1CC[C@]3(C)C(CC(=O)O[C@H]3c3ccoc3)[C@]13O[C@@H]32 (stereo partly specified)	-3.66% [at 17.3 µM]	–	–
C=C1C(=O)O[C@@H]2/C=C(\C)C(=O)/C=C/[C@](C)(O)C[C@@H](OC(=O)C(C)C)[C@@H]12	–	401 nM (active)	–
CCC1=CC2CN(C1)Cc1c([nH]c3ccccc13)[C@@](C(=O)OC)(c1cc3c(cc1OC)N(C)[C@H]1[C@@](O)(C(=O)OC)[C@H](OC(C)=O)[C@]4(CC)C=CCN5CC[C@]31[C@@H]54)C2 (stereo partly specified)	–	79.6 nM (active)	–
C=C(C)C1CCC2(C(=O)O[C@@H]3O[C@H](CO[C@@H]4O[C@H](CO)[C@@H](O)[C@H](O)[C@H]4O)[C@@H](O)[C@H](O[C@@H]4O[C@@H](C)[C@H](O)[C@@H](O)[C@H]4O)[C@H]3O)CCC3(C(=O)O)C(CCC4C5(C)CCC(O)C(C)(C)C5CCC43C)C12 (stereo partly specified)	–	–	inactive [at 9.23 µM]
